The supplement of paper PMC4166925
± gives the standard deviation of the averaged measurements. The full ranking holds about 33,000 sequences; the median of “E-score (dimensionless, -0.5 to 0.5)” is about -0.049, and the highest 2% start at about 0.37. For the sample, the highest values were picked, then their nearest neighbours and some sequences at random.

Tested on: T1, PmTbr T-box DNA-binding domain (GST fusion)
T1 sequence: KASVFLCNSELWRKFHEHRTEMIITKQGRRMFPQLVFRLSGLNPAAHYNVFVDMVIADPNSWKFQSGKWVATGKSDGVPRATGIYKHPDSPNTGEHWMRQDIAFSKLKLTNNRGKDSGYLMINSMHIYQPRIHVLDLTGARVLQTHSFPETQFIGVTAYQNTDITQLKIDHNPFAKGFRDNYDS
Assay: PBM E-score of 8-mer (E-score (dimensionless, -0.5 to 0.5)); Tbr is Tbrain of the sea star Patiria miniata (Pm) or the sea urchin Strongylocentrotus purpuratus (Sp); higher = stronger binding preference
Details: the construct has about 5 more residues each side
Summary of the method: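 Using the Universal PBM Analysis Suite, every ungapped 8-mer received an enrichment E-score averaged over duplicate arrays. Probe intensities came from double-stranded Universal Agilent oligonucleotide arrays incubated with 200 nM GST-fused Tbr T-box DNA-binding domain in PBS (pH 7.5). That protein was expressed in BL21 E. coli at 20 °C and purified by glutathione affinity chromatography.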

Point of comparison: GGGTGTAC, “PBM E-score of 8-mer” value -0.0259 ± 0.052. Against it:
- CGTTCGCA — higher, 0.38 ± 0.037
- CGTTCGCC — within error, 0.0701 ± 0.066
- AGTTCGCC — within error, 0.0555 ± 0.091
- GGTTCGCA — higher, 0.334 ± 0.02
- AGTTCGCA — higher, 0.378 ± 0.0033
- ACTGCAGT — higher, 0.185 ± 0.034
- AAGTGCGC — higher, 0.138 ± 0.026
- CAGTGCGA — higher, 0.386 ± 0.019
- CAGTGCGC — within error, -0.0646 ± 0.032
- GCGTGCGA — higher, 0.285 ± 0.02
- AAGTGCGT — higher, 0.149 ± 0.039
- CAGTGCGG — within error, -0.0389 ± 0.1
- ACGTGCGA — higher, 0.4433 ± 0.0027
- TAGTGCCA — higher, 0.249 ± 0.0097
- TAGTGCGA — higher, 0.4056 ± 0.0024
- ACGTGCGG — higher, 0.191 ± 0.05
- TAGTGCAA — higher, 0.267 ± 0.055
- AAGTGCGA — higher, 0.4835 ± 0.00061
- ATCAACGG — lower, -0.182 ± 0.042
- ATGTTTCA — lower, -0.174 ± 0.074
- CGGTTTGA — lower, -0.1932 ± 0.0019
- ATAACCAA — within error, -0.112 ± 0.038
- CTTAGGAA — lower, -0.24 ± 0.011
- CGGAAAAA — within error, -0.0583 ± 0.12
- AAACTACT — higher, 0.0819 ± 0.0066
- CTTCTCAC — higher, 0.365 ± 0.01
- GAGTGCAA — higher, 0.0826 ± 0.02
- GAGTGCGA — higher, 0.4088 ± 0.00055
- GAGTGCGC — within error, -0.0278 ± 0.044
- ATGTGCGC — higher, 0.138 ± 0.0009
- ATGTGCGG — higher, 0.0803 ± 0.028
- ATGTGCGA — higher, 0.4691 ± 0.0032
- CCTTTCGA — within error, -0.06 ± 0.02
- AAGTCATA — within error, -0.0653 ± 0.022
- ATGCAATA — lower, -0.341 ± 0.0082
- GACCTTAC — lower, -0.313 ± 0.028
- CACCTTAG — higher, 0.4473 ± 0.0023
- CCCCTTAG — lower, -0.195 ± 0.0038
- AACCTTAC — within error, -0.000525 ± 0.043
- CACCTTAA — higher, 0.385 ± 0.011
- AACCTTAA — lower, -0.209 ± 0.044
- CACCTTAC — higher, 0.394 ± 0.0074
- AACCTTAG — lower, -0.0923 ± 0.0088
- GACCTTAA — lower, -0.136 ± 0.0073
- AATTCTAA — within error, -0.128 ± 0.086
- AAAGTCCG — within error, -0.00454 ± 0.029
- CCATCAGG — within error, 0.0307 ± 0.054
- CGAAGGGA — within error, 0.00651 ± 0.088
- ATATTCTC — within error, -0.0331 ± 0.008
- AGCGCTAA — higher, 0.362 ± 0.02
- GGCGCTAA — higher, 0.426 ± 0.0098
- TGCGCTAA — higher, 0.247 ± 0.036
- CGCGCTAG — higher, 0.159 ± 0.019
- CGCGCTAA — higher, 0.369 ± 0.0084
- GGCGCTAC — higher, 0.346 ± 0.037
- AGCAGCGA — within error, -0.0709 ± 0.041
- CCGCCCAA — within error, -0.101 ± 0.091
- TATGAGAA — lower, -0.274 ± 0.048
- GATTGCCC — within error, -0.0679 ± 0.024
- GCGCAGGA — within error, -0.0924 ± 0.067
- AGGTGTAC — higher, 0.218 ± 0.043
- AGGTGTAT — higher, 0.328 ± 0.0044
- TGGTGTAA — higher, 0.28 ± 0.011
- CGGTGTAA — higher, 0.131 ± 0.037
- CGGTGTAG — higher, 0.134 ± 0.1
- AGGTGTAA — higher, 0.47639 ± 0.00041
- GGGTGTAA — higher, 0.385 ± 0.013
- AGGTGTAG — higher, 0.408 ± 0.0046
- TTGGGAAA — within error, -0.102 ± 0.057
- AGTTCTGC — lower, -0.332 ± 0.0036
- CGACGGGA — lower, -0.129 ± 0.036
- CACAAGTG — higher, 0.367 ± 0.0037
- ATTGCCTA — within error, -0.134 ± 0.077
- AGTGCTGC — higher, 0.0868 ± 0.0037
- CATCAAAG — within error, -0.0524 ± 0.035
- GATATCCC — lower, -0.147 ± 0.05
- AACGCCTC — higher, 0.362 ± 0.007
- AACGCCTT — higher, 0.3747 ± 0.00064
- AACGCCTA — higher, 0.279 ± 0.034
- AAAGTGTA — higher, 0.147 ± 0.057
- ATAGTGTC — higher, 0.335 ± 0.011
- AAAGTGTC — higher, 0.4215 ± 0.0027
- AAAGTGTG — higher, 0.435 ± 0.012
- ATAGTGTA — within error, 0.0192 ± 0.0016
- AAAGTGAG — higher, 0.219 ± 0.048
- AGAGTGTG — higher, 0.34 ± 0.01
- ATAGTGTG — higher, 0.393 ± 0.033
- ACAGTGTC — higher, 0.238 ± 0.0038
- AAAGTGGT — higher, 0.106 ± 0.042
- AAAGTGGC — higher, 0.234 ± 0.005
- AAAGTGTT — higher, 0.429 ± 0.014
- AGGTTGTG — higher, 0.16 ± 0.052
- AGGACCAC — lower, -0.253 ± 0.12
- GATAGGCA — lower, -0.121 ± 0.014
- AGAATCTA — higher, 0.151 ± 0.0012
- CTTCGATA — within error, -0.00351 ± 0.034
- TTAGCAAA — higher, 0.173 ± 0.064
- AGAGTGTC — higher, 0.385 ± 0.0076
- CGAGTGTC — higher, 0.294 ± 0.018
- AGAGTGTA — within error, 0.0538 ± 0.058
- TAGGTTAA — lower, -0.216 ± 0.0052
- AGAGTTGA — higher, 0.0684 ± 0.016
- AGGCGAGC — lower, -0.25 ± 0.068
- GGGCGCTA — higher, 0.346 ± 0.018
- GGGCGCGA — higher, 0.409 ± 0.02
- GGGCGAGA — higher, 0.194 ± 0.052
- AGGCGCGA — higher, 0.463 ± 0.0056
- CGGCGCTA — higher, 0.239 ± 0.033
- AGGCGAGA — higher, 0.401 ± 0.011
- AGGCGCTA — higher, 0.4421 ± 0.0025
- GGGGGCGA — within error, 0.01664 ± 0.00016
- CGGCGCGA — higher, 0.317 ± 0.034
- AGGCGCGC — higher, 0.152 ± 0.021
- AGGCGCGG — higher, 0.242 ± 0.019
